# Screens: PubChem, National Center for Advancing Translational Sciences (NCATS)
# HepG2 tox-1 – HepG2 cytotoxicity, counter-screen for TGF-b inhibitors; Potency, µM (top dose mostly 46.1 µM), inactives show at the top dose activity change, negative = cytotoxicity, hits mostly cytotoxic; AID 588856; HepG2 CAGA-GFP viability, ATP luminescence, 18 h; 410,000 tested, 0.76% active; also: potency is read from the fitted curve at half-maximal effect
#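 CellTiter-Glo luminescence gave cytotoxicity after 18 hours at 37 degrees C. The cells were HepG2 CAGA-GFP in 1% FBS DMEM, stimulated with 500 pg/mL TGF-beta after compound addition. %Activity was normalised to no-cell wells (complete cell-killing) and DMSO (no toxicity), and curves were fitted and classified.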
# DRD3 antagonist – blocks the human D3 dopamine receptor | max response, negative = inhibition, % | D3R cells, DiscoveRx beta-arrestin luminescence, antagonist mode; stronger effect = lower value | 360,000 tested, 2.5% active | AID 652054 | P35462; in the data active = max response below about -50%; inconclusive = no clear call, values can overlap the other calls; also: % is scaled to controls: 0 for no effect and ±100 for the full control effect
# Target sequence (P35462 whole entry, looked up): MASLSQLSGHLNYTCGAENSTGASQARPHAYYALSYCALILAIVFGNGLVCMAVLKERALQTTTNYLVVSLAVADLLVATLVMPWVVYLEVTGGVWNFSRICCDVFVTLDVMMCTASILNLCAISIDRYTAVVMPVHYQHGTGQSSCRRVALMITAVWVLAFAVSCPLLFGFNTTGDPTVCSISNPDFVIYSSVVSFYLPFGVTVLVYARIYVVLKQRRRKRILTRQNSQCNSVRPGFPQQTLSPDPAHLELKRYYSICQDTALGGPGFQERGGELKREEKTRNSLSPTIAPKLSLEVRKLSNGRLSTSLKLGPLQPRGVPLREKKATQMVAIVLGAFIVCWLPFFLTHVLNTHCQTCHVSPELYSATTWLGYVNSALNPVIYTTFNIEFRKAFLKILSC
#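 Cells plated overnight at 1500 cells/well, then exposed to library compounds with dopamine controls for 90 minutes at 37 degrees C. DiscoveRx reagent added for 30–60 minutes at room temperature; luminescence read, quantitative HTS format.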
# ATXN2 expr inh – inhibitors of ATXN2 expression; HEK-293 ATXN2-luciferase reporter, luminescence, 24 h; Potency, µM (titrated, usually from 57 µM), inactives show at the top dose activity change, negative = inhibition, actives largely listed as inhibitors; 360,000 tested, 0.72% active; also: potency is read from the fitted curve at half-maximal effect; % is scaled to controls: 0 for no effect and ±100 for the full control effect; nearly all actives have a fitted effect of over 55% in size
#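 ATXN2-luciferase reporter cells (luciferase flanked by upstream and downstream ATXN2 gene portions) were treated 24 h at 37 °C with compounds at up to 57 uM. SteadyGlo luminescence gave expression; GF-AFC fluorescence gave viability.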
# D3 ag – activates the human D3 dopamine receptor. D3R DiscoveRx beta-arrestin cells, luminescence, 90 min. max activation, %. 410,000 tested, 0.58% active; in the data active = max activation above about 30%; also: 0% is about no effect
#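 Agonist mode: compounds and dopamine controls were applied to plated cells for 90 min at 37 degrees C after an overnight attachment at 1500 cells/well. Luminescent read-out followed 30 - 60 minutes at room temperature with DiscoveRx detection reagent.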
# ATXN viability – cell viability loss in ATXN counter-screen. S2 cells (HEK-293 line with an ATXN2-luciferase reporter) viability, CellTiter-Fluor protease fluorescence, 24 h. Potency, µM (highest dose often 56.7 µM), most hits filed as cytotoxic. 400,000 tested, 0.49% active. AID 651635; also: potency is read from the fitted curve at half-maximal effect; nearly all actives have a fitted effect of over 40% in size
# TGFb inhibitor – inhibitors of TGF-b signaling; AID 588855; 410,000 tested, 1.2% active; HepG2 CAGA-GFP TGF-b/SMAD3 reporter, GFP fluorescence, 18 h; TGF-beta stimulated, 500 pg/mL final; Potency, µM (highest dose often 46.1 µM), for inactives: top-dose activity, negative = inhibition, most hits filed as inhibitors; also: potency is read from the fitted curve at half-maximal effect; % is scaled to controls: 0 for no effect and ±100 for the full control effect; nearly all actives have a fitted effect of over 65% in size
#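 First, reporter cells (HEPG2 CAGA-GFP) rested 2 h at 37 degrees C. Next, compounds were pinned in and TGF-beta added to 500 pg/mL final. After 18 h, GFP was imaged per cell and summed per well.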
# TGFb CAGA inh – confirmation of TGF-b signaling inhibitors in HepG2 reporter cells; AID 720534; Potency, µM (doses to about 46.1 µM), without a hit: top-dose activity, negative = inhibition, actives largely listed as inhibitors; 1,600 tested, 63% active; HepG2 CAGA-GFP TGF-b reporter, GFP fluorescence, 18 h; cells stimulated with TGF-beta, 500 pg/mL; shares compounds with TGFb inhibitor; also: potency is read from the fitted curve at half-maximal effect; % is scaled to controls: 0 for no effect and ±100 for the full control effect; nearly all actives have a fitted effect of over 65% in size
# HepG2 tox-2 – HepG2 cytotoxicity, TGF-b inhibitor counterscreen. shares compounds with TGFb inhibitor. HepG2 CAGA-GFP viability, ATP luminescence, 18 h; cells stimulated with TGF-beta, 500 pg/mL. 1,600 tested, 27% active. Potency, µM (highest dose often 46.1 µM), for the others: at the highest dose activity, negative = cytotoxicity, most hits filed as inhibitors; also: potency is read from the fitted curve at half-maximal effect; % is scaled to controls: 0 for no effect and ±100 for the full control effect; nearly all actives have a fitted effect of over 70% in size
# TGFb CCL64 inh – TGF-b inhibition, CCL64 orthogonal assay; shares compounds with TGFb inhibitor; CCL64 CAGA-GFP reporter, TGF-b stimulated, GFP fluorescence, 18 h; Potency, µM (doses to about 46.1 µM), inactives show top-dose activity, negative = inhibition, hits mostly inhibitors; 1,600 tested, 41% active; AID 720536; also: potency is read from the fitted curve at half-maximal effect; nearly all actives have a fitted effect of over 65% in size
# COP TGFb inh – validation of TGF-b inhibitors in HepG2 COP promoter reporter. Potency, µM (series often up to 46.1 µM), for inactives: at the highest dose activity, negative = inhibition, usual class: inhibitors. HepG2 COP-GFP TGF-b reporter, GFP fluorescence, 18 h; cells stimulated by added recombinant TGF-beta. shares compounds with TGFb inhibitor. 1,600 tested, 3% active. AID 720537; also: potency is read from the fitted curve at half-maximal effect; nearly all actives have a fitted effect of over 70% in size
# * marks the source's active call; other numbers are inactive results; i = inactive; ? = inconclusive; nt = no result given. In the library only some 4.7% were active in any assay of this set; here they are far more common. Unless noted, calls follow the shape of the dose curve; as a rule, active = well fitted curve in the direction sought with a large enough effect; inconclusive = small, poorly fitted or top-dose-only effect, or another doubt; inactive = no such curve, though single readings can be large; an effect the other way counts as inactive or inconclusive.
SMILES,HepG2 tox-1,DRD3 antagonist,ATXN2 expr inh,D3 ag,ATXN viability,TGFb inhibitor,TGFb CAGA inh,HepG2 tox-2,TGFb CCL64 inh,COP TGFb inh
CC(=O)Nc1cccc(-c2cc(NC=O)c3ncc(-c4cccc(C(C)=O)c4)n3c2)c1,23.3%,27.5,-26.7%,5.5,i,2.82µM*,6.51µM*,?,?,30.3%
O=C1CC(c2ccccc2)Cc2[nH]c(=O)c(C(=O)O)cc21 (centres undefined),-7.7%,nt,nt,nt,nt,-11.0%,nt,nt,nt,nt
CCOC(=O)CCc1c(C)c2cc3c(c(C)c2oc1=O)OCN(CCc1ccccc1OC)C3,-27.1%,nt,-36.8%,-33.9,nt,-3.7%,nt,nt,nt,nt
Oc1ccc(C[C@H]2CN([C@@H](Cc3ccc(O)cc3)CN3CCC[C@@H]3CN3C(=S)NC[C@@H]3Cc3ccccc3)C(=S)N2CC2CCCCCC2)cc1,-45.3%,-21.7,10µM*,-10.4,8.91µM*,10µM*,23.1µM*,?,8.2µM*,67.3%
Cc1ccc(C)c(S(=O)(=O)c2cn(Cc3ccccc3)c3cc(F)c(F)cc3c2=O)c1,8.9%,nt,2.6%,6.2,?,-4.8%,nt,nt,nt,nt
CN(C(=O)/C=C/c1ccc([N+](=O)[O-])s1)c1ccccc1,11.2µM*,-26.7,?,0.0,nt,10µM*,23.1µM*,?,20.6µM*,?
O=S(=O)(Nc1ccc(C(O)(C(F)(F)F)C(F)(F)F)cc1)c1cccc2cccnc12,-30.4%,-28.0,?,-9.0,?,17.8µM*,14.6µM*,-20.5%,-24.7%,39.5%
O=C(NC1CCN(Cc2ccccc2)CC1)c1cccc(S(=O)(=O)Nc2ccc(F)cc2)c1,-27.9%,?,-37.2%,-24.8,i,-24.1%,nt,nt,nt,nt
